Test results: PubChem BioAssay (Tox21)
Results filed as inconclusive are left out. Values without a mark were called inactive. Calls come from the whole dose curve; as a rule, active = well fitted cell-killing curve with a large enough effect in the repeat runs; inconclusive = weak or mixed curves; inactive = flat fitted curve, though single readings scatter.

assay: qHTS RealTime-Glo MT Cell Viability Assay in HepG2 cells - 16 hour (AID 1224885); conditions: RealTime-Glo luminescence; series mostly up to 76.8 µM; activity change, negative = cytotoxic: at the top concentration; note: nearly all actives have a fitted effect of over 50% in size
Text: U.S. Tox21 Program National Center for Advancing Translational Sciences [NCATS] NIH Chemical Genomics Center [NCGC] U.S. Environmental Protection Agency [EPA] National Institutes of Environmental Health Sciences [NIEHS] National Toxicology Program [NTP] U.S. Food and Drug Administration [FDA] Tox21 Assay Overview: Measure of cell viability is critical in the cell-base assay. Analysis of cell viability is necessary for the characterization of cell responses to cytotoxic drugs and environmental stress. A RealTime-Glo MT Cell Viability Assay to monitor cell viability in real time of continues cell culture during 40 hours of compound treatment was used to screen Tox21 10K library compounds in HepG2 cells. The RealTime-Glo MT Cell Viability Assay is a nonlytic, homogeneous, bioluminescent method to measure cell viability in real time using a simple, plate-based method. The assay involves adding NanoLuc luciferase and a cell-permeant prosubstrate to cells in culture. Viable cells reduce the proprietary prosubstrate to generate a substrate for NanoLuc luciferase. This substrate diffuses from cells into the surrounding culture medium, where it is rapidly used by the NanoLuc Enzyme to produce a luminescent signal. The signal correlates with the number of viable cells, making the assay well suited for cytotoxicity studies.
Tox21 Assay Protocol Summary: The mixture of HepG2 cell suspension and reagents were dispensed at 600cells/6 ul/well in 1536-well tissue culture treated black solid bottom plates using a Multidrop dispenser. After the assay plates were incubated at a 37 C/5% CO2 incubator for 5 hours, 23 nL of compounds dissolved in DMSO, positive and negative controls was transferred to the assay plate by a pintool work station. The plates were incubated at 37 C for 40 hours. The luminescence intensity were measured at 0h, 8h, 16h, 24h, 32h and 40h time points using ViewLux plate reader during compound treatment.
% is set by controls: 0 for no effect and ±100 for the full control effect.

Row | Compound | activity change, negative = cytotoxic
1 | Cc1nc2ccccc2n1Cc1ccc(Cl)cc1 | -20.6% [at 35.3 µM]
2 | O=C(O)Cn1c(C(=O)Nc2nc(-c3ccccc3Cl)cs2)cc2ccccc21 | 0.673% [at 35.3 µM]
3 | Cc1ccc(O)c([C@H](CCN(C(C)C)C(C)C)c2ccccc2)c1 | -12.6% [at 35.3 µM]
4 | CCN(CCO)CCCC(C)Nc1ccnc2cc(Cl)ccc12 (stereo not given) | 4.27% [at 6.97 µM]
5 | C=CC[N+]1([C@H]2C[C@H]3[C@@H]4CC[C@H]5C[C@H](OC(C)=O)[C@@H](N6CCCCC6)C[C@]5(C)[C@H]4CC[C@]3(C)[C@H]2OC(=O)CC)CCCCC1 | 0.558% [at 35.3 µM]
6 | CCN(CC)CCNC(C(=O)OCCC(C)C)c1ccccc1 (stereo not given) | 3.13% [at 35.3 µM]
7 | CC(=O)c1ccc2c(c1)[C@H](NC(=O)c1ccc(F)cc1)[C@@H](O)C(C)(C)O2 | -3.3%
8 | COC(Cc1ccccc1)OC | 1.05%
9 | O=S1(=O)N=C(O)c2ccccc21 | -2.93% [at 35.3 µM]
10 | CC(C)(C)C1CCCCC1O (stereo not given) | -0.263%
11 | CCc1nn(C2CCCCC2)c2cc(C3(C#N)CCC(C(=O)O)CC3)ccc12 (stereo not given) | -7.45%
12 | CC(C)(C)c1ccc(S)cc1 | -2.29%
13 | N#CCc1cccc(C(F)(F)F)c1 | 0.417%
14 | CCN(CC)C(C)=O | 0.0043%
15 | OCCC1CCCCN1 (stereo not given) | 3.34%
16 | N[C@H]1C(O)O[C@H](CO)[C@H](O)[C@@H]1O (stereo not given in full) | 0.0642%
17 | SC1CCCC1 | -0.484%
18 | CCC(=O)OC(C)(C)C1CC=C(C)CC1 (stereo not given) | 1.32%
19 | NCc1ccccc1 | 1.8%
20 | N#CCCNCCC#N | -0.706%

Row | Compound | activity change, negative = cytotoxic
21 | Cc1cccc(C(C)(C)C)c1O | -17.3%
22 | Oc1ccc(C(O)CNCCCCCCNCC(O)c2ccc(O)c(O)c2)cc1O (stereo not given) | 1.27% [at 35.3 µM]
23 | CC(=O)N(CC(=O)N(C)C)c1ccccc1 | 1.36% [at 35.3 µM]
24 | Cn1c(NCCN(CCO)CCCc2ccc([N+](=O)[O-])cc2)cc(=O)n(C)c1=O | -1.26% [at 35.3 µM]
25 | S=C(S)NCCNC(=S)S | -0.917%
26 | CC(C)(C)c1cc(CCC(=O)OCC(COC(=O)CCc2cc(C(C)(C)C)c(O)c(C(C)(C)C)c2)(COC(=O)CCc2cc(C(C)(C)C)c(O)c(C(C)(C)C)c2)COC(=O)CCc2cc(C(C)(C)C)c(O)c(C(C)(C)C)c2)cc(C(C)(C)C)c1O | -0.115% [at 35.3 µM]
27 | CC(C)(C)C(=O)OCOP(=O)(COCCn1cnc2c(N)ncnc21)OCOC(=O)C(C)(C)C | -7.61% [at 35.3 µM]
28 | CN(C)CC/C=C1\c2ccccc2COc2ccccc21 | -11.9% [at 35.3 µM]
29 | CC(C)(C)c1cc(O)c(C(C)(C)C)cc1O | -22.4%
30 | CCCOc1ccc2nc(NC(=O)OC)[nH]c2c1 | -5.65% [at 35.3 µM]
31 | Oc1ccc(Cc2ccccc2)cc1 | -6.22%
32 | CCCCCCCCCC(=O)OCC | 5.55%
33 | CC(=O)O[C@H]1C[C@@H]2CC[C@@H]3[C@H](CC[C@@]4(C)[C@H]3C[C@H]([N+]3(C)CCCCC3)[C@@H]4OC(C)=O)[C@@]2(C)C[C@@H]1N1CCCCC1 | 0.449% [at 35.3 µM]
34 | C1CCC2OC2C1 (stereo not given) | -0.0278%
35 | Cc1ccc(C(=O)C(C)CN2CCCCC2)cc1 (stereo not given) | 4.12% [at 35.3 µM]
36 | CCCCCCc1ccc(N)cc1 | -10.6%
37 | Cc1cccc(OCCOc2cccc(C)c2)c1 | -0.519%
38 | COC(=O)C(C)=O | 4.21%
39 | O=C(Nc1ccccc1)OCC(CN1CCCCC1)OC(=O)Nc1ccccc1 (stereo not given) | -17.8% [at 35.3 µM]
40 | CCCCCCCCCCCCCCCC(=O)OC/C=C(C)/C=C/C=C(C)/C=C/C1=C(C)CCCC1(C)C | 1.36%
